Laboratory results from the supplement of paper PMC10849652.
About 8,800 targets were measured; listed, in parts, are those with a hit and a random draw of the rest. About 0.5% of all pairs of compound and target were hits. Values without a mark were called inactive.

Tests used:
Test in all cases: log2 fold change, soluble protein after heating vs DMSO (PISA); higher = thermal stabilisation; K562 lysate, 10 uM; active = over 0.2 and 3.5 SD of the protein, either way, in both replicates (recomputed)
[1] = compound: NCC(=O)Nc1ccc(-n2nc(C(F)(F)F)cc2-c2ccc3c(ccc4ccccc43)c2)cc1
Outline: (§1)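 Following dounce homogenisation of K562 pellets in PBS pH 7.4 with 1 mM MgCl2, crude extract at 1 mg/mL protein was incubated for 30 min with 10 μM compound. Aliquots were then heated for 3 min over 48°C-58°C and pooled, NP-40 was added to 0.5% at 4°C, and soluble protein was recovered as the supernatant at 21,000xg for 90 min. Channel-sum-equalised TMTpro 16plex LC-MS/MS quantified this protein. Each value, from duplicates, is a log-two fold change in thermal stability relative to solvent controls.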

vorinostat = compound: O=C(CCCCCCC(=O)Nc1ccccc1)NO [vorinostat]
Outline: as §1

silmitasertib = compound: O=C(O)c1ccc2c(c1)nc(Nc1cccc(Cl)c1)c1ccncc12 [silmitasertib]
Outline: as §1

[2] = compound: O=C1NC(=O)C(c2cnc3ccccn23)=C1c1cn2c3c(cc(F)cc13)CN(C(=O)N1CCCCC1)CC2
Outline: as §1

entospletinib = compound: c1cn2cc(-c3ccc4cn[nH]c4c3)nc(Nc3ccc(N4CCOCC4)cc3)c2n1 [entospletinib]
Outline: as §1

## VAC14 (UniProt Q08AM6)
Chain of UniProt Q08AM6 (Q08AM6 whole entry, looked up): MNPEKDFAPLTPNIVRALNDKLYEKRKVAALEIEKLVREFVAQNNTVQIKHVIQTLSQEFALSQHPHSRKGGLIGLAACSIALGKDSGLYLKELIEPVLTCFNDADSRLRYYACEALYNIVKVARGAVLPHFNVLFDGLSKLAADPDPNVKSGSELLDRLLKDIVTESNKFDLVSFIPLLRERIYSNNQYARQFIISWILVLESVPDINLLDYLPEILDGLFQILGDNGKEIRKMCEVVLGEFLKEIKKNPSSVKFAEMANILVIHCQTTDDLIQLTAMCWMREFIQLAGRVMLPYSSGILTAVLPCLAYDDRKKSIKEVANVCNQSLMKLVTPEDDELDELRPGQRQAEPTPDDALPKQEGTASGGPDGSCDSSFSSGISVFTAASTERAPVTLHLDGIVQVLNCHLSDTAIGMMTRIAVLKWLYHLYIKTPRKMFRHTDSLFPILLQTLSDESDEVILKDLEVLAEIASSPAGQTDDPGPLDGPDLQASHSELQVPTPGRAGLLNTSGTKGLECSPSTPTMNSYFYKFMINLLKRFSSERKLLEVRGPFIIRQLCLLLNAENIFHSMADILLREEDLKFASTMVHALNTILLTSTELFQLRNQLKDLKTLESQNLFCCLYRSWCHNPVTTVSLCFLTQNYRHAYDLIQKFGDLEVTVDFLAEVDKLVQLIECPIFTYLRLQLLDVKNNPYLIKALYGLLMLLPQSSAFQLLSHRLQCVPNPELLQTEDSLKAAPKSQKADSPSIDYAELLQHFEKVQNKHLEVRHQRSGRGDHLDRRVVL
[1]
  log2 fold change: -0.02
vorinostat
  log2 fold change: -0.229 (active)
silmitasertib
  log2 fold change: 0.041
[2]
  log2 fold change: 0.005
entospletinib
  log2 fold change: -0.008

## UXT isoform 2 (UniProt Q9UBK9)
Chain of UniProt Q9UBK9 (Q9UBK9 whole entry, looked up): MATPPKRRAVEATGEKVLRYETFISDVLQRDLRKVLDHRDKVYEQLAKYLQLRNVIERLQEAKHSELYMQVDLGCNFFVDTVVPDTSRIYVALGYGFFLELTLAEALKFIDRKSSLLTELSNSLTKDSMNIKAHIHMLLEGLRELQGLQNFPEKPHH
[1]
  log2 fold change: -0.003
vorinostat
  log2 fold change: 0.037
silmitasertib
  log2 fold change: -0.039
[2]
  log2 fold change: -0.025
entospletinib
  log2 fold change: 0.02

## ZMYM4 (UniProt Q5VZL5)
[1]
  log2 fold change: 0.05
vorinostat
  log2 fold change: -0.383 (active)
silmitasertib
  log2 fold change: -0.016
[2]
  log2 fold change: 0.009
entospletinib
  log2 fold change: -0.013

## WDR3 (UniProt Q9UNX4)
Chain of UniProt Q9UNX4 (Q9UNX4 whole entry, looked up): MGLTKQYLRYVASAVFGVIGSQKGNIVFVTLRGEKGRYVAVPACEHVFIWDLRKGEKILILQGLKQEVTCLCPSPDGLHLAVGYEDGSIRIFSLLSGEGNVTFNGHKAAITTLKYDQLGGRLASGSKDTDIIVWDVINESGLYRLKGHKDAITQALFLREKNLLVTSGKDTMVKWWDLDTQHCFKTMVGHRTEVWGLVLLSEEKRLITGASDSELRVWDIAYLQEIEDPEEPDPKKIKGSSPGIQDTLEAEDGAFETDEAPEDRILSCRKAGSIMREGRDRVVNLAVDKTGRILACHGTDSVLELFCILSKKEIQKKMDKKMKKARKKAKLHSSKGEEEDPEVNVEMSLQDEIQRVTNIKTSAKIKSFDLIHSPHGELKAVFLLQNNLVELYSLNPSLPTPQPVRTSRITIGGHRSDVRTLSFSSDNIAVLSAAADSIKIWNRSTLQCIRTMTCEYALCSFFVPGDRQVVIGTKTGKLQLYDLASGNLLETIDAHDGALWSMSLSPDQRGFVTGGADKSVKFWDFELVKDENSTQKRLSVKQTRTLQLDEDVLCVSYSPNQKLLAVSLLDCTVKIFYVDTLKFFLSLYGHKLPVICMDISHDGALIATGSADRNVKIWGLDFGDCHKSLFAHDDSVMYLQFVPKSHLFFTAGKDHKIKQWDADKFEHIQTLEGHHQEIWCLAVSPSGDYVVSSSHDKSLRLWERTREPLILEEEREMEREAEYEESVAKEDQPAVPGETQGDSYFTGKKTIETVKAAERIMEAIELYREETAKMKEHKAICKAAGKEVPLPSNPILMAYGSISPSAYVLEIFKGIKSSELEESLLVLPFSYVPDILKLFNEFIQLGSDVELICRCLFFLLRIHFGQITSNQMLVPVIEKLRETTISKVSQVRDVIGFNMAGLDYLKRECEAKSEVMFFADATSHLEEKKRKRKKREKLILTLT
[1]
  log2 fold change: -0.031
vorinostat
  log2 fold change: -0.255 (active)
silmitasertib
  log2 fold change: 0.044
[2]
  log2 fold change: 0.01
entospletinib
  log2 fold change: -0.001

## XPO1 (UniProt O14980)
Chain of UniProt O14980 (O14980 whole entry, looked up): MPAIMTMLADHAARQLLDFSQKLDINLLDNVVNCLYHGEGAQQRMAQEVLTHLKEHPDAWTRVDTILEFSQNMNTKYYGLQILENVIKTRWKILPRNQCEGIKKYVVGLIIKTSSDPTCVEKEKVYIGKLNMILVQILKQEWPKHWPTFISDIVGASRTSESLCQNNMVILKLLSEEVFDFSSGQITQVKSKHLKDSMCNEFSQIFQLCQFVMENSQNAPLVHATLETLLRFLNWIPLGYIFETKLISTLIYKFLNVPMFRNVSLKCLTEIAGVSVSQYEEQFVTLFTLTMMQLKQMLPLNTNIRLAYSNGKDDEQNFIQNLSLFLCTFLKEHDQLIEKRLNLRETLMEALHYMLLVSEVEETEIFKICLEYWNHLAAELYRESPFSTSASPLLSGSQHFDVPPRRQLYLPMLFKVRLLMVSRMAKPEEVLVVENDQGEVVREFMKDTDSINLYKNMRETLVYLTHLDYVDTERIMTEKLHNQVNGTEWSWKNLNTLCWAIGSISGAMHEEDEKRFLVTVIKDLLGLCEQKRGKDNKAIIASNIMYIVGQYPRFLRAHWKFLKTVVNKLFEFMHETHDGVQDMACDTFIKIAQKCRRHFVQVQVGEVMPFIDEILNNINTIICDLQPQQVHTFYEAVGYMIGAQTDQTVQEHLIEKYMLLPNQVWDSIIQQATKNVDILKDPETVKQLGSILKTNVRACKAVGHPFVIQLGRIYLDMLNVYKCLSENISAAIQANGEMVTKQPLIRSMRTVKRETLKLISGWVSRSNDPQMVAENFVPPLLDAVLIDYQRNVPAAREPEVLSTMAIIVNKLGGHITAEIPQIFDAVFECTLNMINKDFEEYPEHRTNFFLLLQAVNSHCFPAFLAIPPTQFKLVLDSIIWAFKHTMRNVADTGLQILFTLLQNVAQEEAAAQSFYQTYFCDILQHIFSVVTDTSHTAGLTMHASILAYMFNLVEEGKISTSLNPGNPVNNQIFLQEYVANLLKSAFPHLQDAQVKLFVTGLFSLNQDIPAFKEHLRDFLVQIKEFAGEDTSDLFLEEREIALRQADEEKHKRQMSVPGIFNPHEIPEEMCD
[1]
  log2 fold change: 0.009
vorinostat
  log2 fold change: -0.233 (active)
silmitasertib
  log2 fold change: 0.003
[2]
  log2 fold change: -0.001
entospletinib
  log2 fold change: 0.036

## VHL (UniProt P40337)
[1]
  log2 fold change: 0.015
vorinostat
  log2 fold change: -0.289
silmitasertib
  log2 fold change: -0.038
[2]
  log2 fold change: -0.011
entospletinib
  log2 fold change: -0.001

## ZNF845 (UniProt Q96IR2)
Chain of UniProt Q96IR2 (Q96IR2 whole entry, looked up): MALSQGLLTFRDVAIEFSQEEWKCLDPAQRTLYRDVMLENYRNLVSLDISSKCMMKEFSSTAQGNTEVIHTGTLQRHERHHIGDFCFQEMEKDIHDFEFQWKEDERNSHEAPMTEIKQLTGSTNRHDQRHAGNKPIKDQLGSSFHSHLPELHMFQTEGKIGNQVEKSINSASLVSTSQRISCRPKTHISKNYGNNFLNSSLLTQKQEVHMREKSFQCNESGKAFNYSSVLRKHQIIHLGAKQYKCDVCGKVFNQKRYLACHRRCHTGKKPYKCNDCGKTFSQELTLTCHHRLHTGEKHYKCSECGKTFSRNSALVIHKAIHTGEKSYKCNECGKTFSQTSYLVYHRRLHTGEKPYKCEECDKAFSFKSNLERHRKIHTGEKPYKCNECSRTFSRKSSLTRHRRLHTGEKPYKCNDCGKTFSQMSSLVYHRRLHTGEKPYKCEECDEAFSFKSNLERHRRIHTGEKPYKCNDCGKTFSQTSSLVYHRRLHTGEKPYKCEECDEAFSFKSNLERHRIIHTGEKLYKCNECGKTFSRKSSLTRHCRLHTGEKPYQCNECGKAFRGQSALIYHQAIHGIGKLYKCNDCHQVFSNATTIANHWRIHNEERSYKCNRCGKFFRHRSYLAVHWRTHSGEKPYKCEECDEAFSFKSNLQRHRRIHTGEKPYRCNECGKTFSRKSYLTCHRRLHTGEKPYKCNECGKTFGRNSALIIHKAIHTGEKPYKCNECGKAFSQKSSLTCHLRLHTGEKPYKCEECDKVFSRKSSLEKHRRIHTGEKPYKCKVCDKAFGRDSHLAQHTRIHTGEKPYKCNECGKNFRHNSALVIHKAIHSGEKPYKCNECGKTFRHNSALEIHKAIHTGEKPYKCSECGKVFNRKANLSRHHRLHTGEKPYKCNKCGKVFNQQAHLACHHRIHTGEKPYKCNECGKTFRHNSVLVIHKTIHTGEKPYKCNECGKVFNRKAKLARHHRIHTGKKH
[1]
  log2 fold change: -0.074
vorinostat
  log2 fold change: -0.297
silmitasertib
  log2 fold change: 0.364 (active)
[2]
  log2 fold change: -0.113

## VPS35L (UniProt Q7Z3J2)
Chain of UniProt Q7Z3J2 (Q7Z3J2 whole entry, looked up): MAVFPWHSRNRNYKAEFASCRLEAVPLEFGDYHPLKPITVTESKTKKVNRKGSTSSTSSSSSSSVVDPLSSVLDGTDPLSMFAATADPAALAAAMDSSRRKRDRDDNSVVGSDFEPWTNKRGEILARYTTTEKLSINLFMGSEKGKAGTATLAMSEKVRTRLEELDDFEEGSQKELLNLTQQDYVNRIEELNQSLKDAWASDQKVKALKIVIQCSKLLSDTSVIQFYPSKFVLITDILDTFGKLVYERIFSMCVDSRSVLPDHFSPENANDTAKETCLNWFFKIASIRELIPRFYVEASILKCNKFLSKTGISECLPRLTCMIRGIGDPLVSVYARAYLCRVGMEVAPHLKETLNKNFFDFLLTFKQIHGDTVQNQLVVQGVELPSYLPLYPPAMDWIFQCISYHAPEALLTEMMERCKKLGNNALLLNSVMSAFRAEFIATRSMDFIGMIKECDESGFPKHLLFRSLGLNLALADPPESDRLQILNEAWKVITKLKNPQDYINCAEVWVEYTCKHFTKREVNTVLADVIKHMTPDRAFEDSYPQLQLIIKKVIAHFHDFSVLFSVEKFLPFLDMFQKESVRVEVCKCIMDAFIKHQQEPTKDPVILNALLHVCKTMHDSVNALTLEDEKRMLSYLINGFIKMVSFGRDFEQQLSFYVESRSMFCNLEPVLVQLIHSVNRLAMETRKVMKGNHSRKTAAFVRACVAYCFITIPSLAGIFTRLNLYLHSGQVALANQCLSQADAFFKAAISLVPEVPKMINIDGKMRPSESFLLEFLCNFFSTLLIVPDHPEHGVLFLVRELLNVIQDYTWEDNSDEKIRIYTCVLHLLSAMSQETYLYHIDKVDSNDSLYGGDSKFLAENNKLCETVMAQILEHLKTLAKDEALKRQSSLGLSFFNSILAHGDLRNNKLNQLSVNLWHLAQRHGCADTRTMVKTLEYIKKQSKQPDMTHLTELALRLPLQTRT
[1]
  log2 fold change: 0.019
vorinostat
  log2 fold change: -0.266 (active)
silmitasertib
  log2 fold change: 0.027
[2]
  log2 fold change: -0.006
entospletinib
  log2 fold change: 0.015

## VAMP2 (UniProt P63027)
Chain of UniProt P63027 (P63027 whole entry, looked up): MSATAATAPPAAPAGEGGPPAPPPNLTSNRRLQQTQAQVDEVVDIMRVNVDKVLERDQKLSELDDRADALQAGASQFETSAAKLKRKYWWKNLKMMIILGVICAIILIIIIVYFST
[1]
  log2 fold change: 0.071
vorinostat
  log2 fold change: 0.016
silmitasertib
  log2 fold change: -0.008
[2]
  log2 fold change: 0.132
entospletinib
  log2 fold change: -0.054
